# Measured values published in the OligoGym collection.
# Target: MIA
# Experiment: pooled miR-30 sensor sort-seq; sequence = guide strand
# Settings: shRNA
# Also: reference of the scale not given here.
row,Sequence,sensor-assay potency score (higher = more potent)
1,TGTCTGTCTTCACATCGACTTT,-1.3
2,TTTGTCTGTCTTCACATCGACT,-0.999
3,TTTGCCAGGTTTCAGGGTCTGG,-1.17
4,TCAGGGTCTGGTCCTCTCGGAC,-1.41
5,TCTCGGACAATGCTACTGGGGA,-1.23
6,TGAATGGTCAGGAATCGGCAGT,-0.833
7,TTCAGGGTCTGGTCCTCTCGGA,-0.169
8,TGGTCCGCACACAGCTTCCGGT,-1.49
9,ATTTGTCTGTCTTCACATCGAC,-0.34
10,TAGTAATCTCCCTGAACGCTGC,-0.496
11,TTGGGCATAGGACCACCCCTGA,-1.13
12,TGGTCCTCTCGGACAATGCTAC,-1.39

# Target: MIB1
# Experiment: as above
# Settings: shRNA
row,Sequence,sensor-assay potency score (higher = more potent)
1,TTTAGATAGTAAAACACGCATT,-0.883
2,TTTAGCAACATCTCCATTGGCA,0.277
3,TTGACCACTGACTTTTTCCTTA,0.24
4,ATTGACATTGGTATTATCCTTG,0.229
5,TTCCTTATGACACTTTGCCAGT,-1
6,ATTGGTATTATCCTTGTCCTTT,-0.409
7,TAGAAGTTTAATTCGTTCCAGG,0.00519
8,TTCAACTACTGCTCGACACTGC,0.708
9,TTAAAGTCTCAAACATTCCATC,-0.848
10,TATGCTGTCGTTCAACAGCAAG,-1.72
11,TTTACATCCACATCTGGTCTTT,0.23
12,TTAACTCATCAGAACTTCCAAC,-0.501
